Calls of active or inactive are those of the source. Unless noted, how the calls were made is not given here.
What was measured:
[1] = compound effects on lung adenocarcinoma cell viability – A549, calcein-AM fluorescence, 48 h, basal, profiling panel (AID 1162); details: higher = more signal; further: test concentration not given here
[2] = compound effects on differentiated 3T3-L1 adipocyte viability – cell-based, 3T3-L1 adipocytes, calcein-AM fluorescence, 48 h, basal, profiling panel (AID 1163); details: 3T3-L1 adipocytes viability, higher = more signal; further: test concentration not given here
[3] = compound effects on hepatocellular carcinoma cell viability – HepG2, calcein-AM fluorescence, 48 h, basal, profiling panel (AID 1164); details: higher = more signal; further: test concentration not given here
[4] = compound effects on multiple myeloma cell viability – MM1S, calcein-AM fluorescence, 48 h, basal, profiling panel (AID 1165); details: higher = more signal;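 further: viability of MM1S multiple myeloma cells under basal unstimulated conditions; test concentration not given here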
[5] = calcein-AM signal in unstimulated myeloma cells – cell-based, calcein-AM fluorescence, 48 h, PK04 Diversity Set, profiling panel (AID 1166); details: RPMI8226 myeloma viability, higher = more signal;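 further: cells grown under basal conditions without added stimulus; test concentration not given here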
[6] = JC-1 mitochondrial signal, unstimulated HepG2 cells – cell-based, JC-1 fluorescence, 24 h, 100 nL compound, profiling panel (AID 1167); details: HepG2 mitochondrial potential, higher = more signal; further: test concentration not given here
[7] = JC-1 mitochondrial signal, unstimulated adipocytes – cell-based, JC-1 fluorescence, 3T3-L1 adipocytes, 24 h, 100 nL compound, profiling panel (AID 1168); details: JC-1 mitochondrial fluorescence, higher = more signal, called active from +8 up or from −8 down; further: test concentration not given here
[8] = JC-1 mitochondrial signal, unstimulated myeloma cells – cell-based, JC-1 fluorescence, RPMI8226, 24 h, 100 nL compound, profiling panel (AID 1169); details: JC-1 mitochondrial potential fluorescence, higher = more signal; further: test concentration not given here
[9] = JC-1 mitochondrial signal, unstimulated MM1S myeloma – cell-based, JC-1 fluorescence, 24 h, 100 nL compound, profiling panel (AID 1170); details: MM1S mitochondrial potential, higher = more signal; further: test concentration not given here
[10] = resazurin metabolic signal in A549 cells – cell-based, resazurin fluorescence, 24 h, PK04 Diversity Set, profiling panel (AID 1171); details: A549 viability, higher = more signal, called active from +8 up or from −8 down; further: test concentration not given here
[11] = resazurin metabolic signal in HepG2 cells – cell-based, resazurin fluorescence, 24 h, PK04 Diversity Set, profiling panel (AID 1172); details: HepG2 viability, higher = more signal; further: test concentration not given here
[12] = budding yeast growth changes without added modifier – OD600, strain BY4716, 24 h, basal condition, primary screen (AID 1173); details: S. cerevisiae BY4716 growth, OD600, 24 h; higher = more signal, called active from +8 up or from −8 down
[13] = viability profiling in MM1S myeloma cells – cell-based, resazurin fluorescence, basal, 24 h, PK04 Diversity Set, profiling panel (AID 1174); details: higher = more signal, called active from +8 up or from −8 down; further: test concentration not given here
[14] = molecular target: Dihydroorotate dehydrogenase (quinone), mitochondrial (Plasmodium falciparum (isolate 3D7)) (UniProt Q08210); test: inhibition of P. falciparum DHODH – biochemical, C-terminal His tag, absorbance 600 nm, primary screen (AID 1175); details: PfDHODH enzyme, DCIP absorbance 600 nm; higher = more signal, called active from +8 up or from −8 down;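 further: recombinant parasite enzyme with a five histidine tag at its C terminus; test concentration not given here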
Chain of Dihydroorotate dehydrogenase (quinone), mitochondrial (Plasmodium falciparum (isolate 3D7)) (Q08210 whole entry, looked up): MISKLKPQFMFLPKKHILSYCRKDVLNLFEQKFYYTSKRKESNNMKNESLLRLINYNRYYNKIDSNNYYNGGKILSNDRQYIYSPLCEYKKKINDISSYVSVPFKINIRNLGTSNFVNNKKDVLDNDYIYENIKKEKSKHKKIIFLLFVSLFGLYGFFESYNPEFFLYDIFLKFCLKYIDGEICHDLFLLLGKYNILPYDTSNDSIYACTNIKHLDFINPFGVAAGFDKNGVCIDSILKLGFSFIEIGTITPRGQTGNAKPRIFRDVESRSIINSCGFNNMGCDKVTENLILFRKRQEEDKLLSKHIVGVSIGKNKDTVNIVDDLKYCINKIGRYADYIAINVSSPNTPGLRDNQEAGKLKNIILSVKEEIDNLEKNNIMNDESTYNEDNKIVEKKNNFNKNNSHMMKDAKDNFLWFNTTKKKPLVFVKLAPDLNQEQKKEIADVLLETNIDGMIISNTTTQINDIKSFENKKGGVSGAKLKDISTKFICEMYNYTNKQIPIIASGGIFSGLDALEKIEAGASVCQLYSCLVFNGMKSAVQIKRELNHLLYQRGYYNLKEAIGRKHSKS

[15] = inhibition of PAO1 biofilm formation – strain PAO1, LB-PBS medium, absorbance 600 nm, primary screen (AID 1176); further: test concentration not given here; details: P. aeruginosa PAO1 growth/biofilm, A600, 12 h; higher = more signal
[16] = growth modulation of vineyard yeast isolate – strain RM11-1a, OD600, basal, 24 h, primary screen (AID 1177);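 further: cultures grown under basal conditions with no added stressor; test concentration not given here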; details: S. cerevisiae RM11-1a growth, OD600, 24 h; higher = more signal, called active from +8 up or from −8 down
[17] = growth of efflux-deficient E. coli DRC39 – strain DRC39, OD650, 24 h, E. coli filamentation inducers, primary screen (AID 1178);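 further: growth measured as culture turbidity by optical density at 650 nm; test concentration not given here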; details: E. coli DRC39 acrAB, higher = more signal, called active from +8 up or from −8 down
[18] = growth of efflux-deficient E. coli DRC39 – strain DRC39, OD650, 48 h, E. coli filamentation inducers, primary screen (AID 1179);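 further: screen aims at cell division blockers that make cells filament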; details: E. coli DRC39 delta-acrAB growth, higher = more signal, called active from +8 up or from −8 down
[19] = viability profiling in RPMI8226 myeloma cells – cell-based, resazurin fluorescence, basal, 24 h, PK04 Diversity Set, profiling panel (AID 1180); details: higher = more signal;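 further: RPMI8826 multiple myeloma cell line at 5000 cells per well; test concentration not given here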
[20] = molecular target: E3 ubiquitin-protein ligase XIAP (Homo sapiens) (UniProt P98170); test: small molecules binding XIAP protein – biophysical, small-molecule microarray, fluorescence 635 nm, primary screen (AID 1181); details: higher = more signal;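 further: score merges 667 nm emission and signal to noise over triplicate slides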
Chain of E3 ubiquitin-protein ligase XIAP (Homo sapiens) (P98170 whole entry, looked up): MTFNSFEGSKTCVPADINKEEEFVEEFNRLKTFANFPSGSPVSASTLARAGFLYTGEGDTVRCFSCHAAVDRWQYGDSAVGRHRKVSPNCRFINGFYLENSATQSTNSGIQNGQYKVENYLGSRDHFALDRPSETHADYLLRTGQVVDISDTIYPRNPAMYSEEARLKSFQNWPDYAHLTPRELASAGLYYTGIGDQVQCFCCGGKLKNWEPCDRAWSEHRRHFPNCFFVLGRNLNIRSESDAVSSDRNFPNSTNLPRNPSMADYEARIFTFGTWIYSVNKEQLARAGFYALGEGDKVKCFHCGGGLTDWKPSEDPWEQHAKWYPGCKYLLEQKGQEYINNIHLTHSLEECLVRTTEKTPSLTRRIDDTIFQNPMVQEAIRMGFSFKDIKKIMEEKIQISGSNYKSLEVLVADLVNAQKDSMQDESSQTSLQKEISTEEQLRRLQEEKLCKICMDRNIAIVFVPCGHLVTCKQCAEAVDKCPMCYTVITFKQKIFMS

Structure (SMILES)	z-score [1]	z-score [2]	z-score [3]	z-score [4]	z-score [5]	z-score [6]	z-score [7]	z-score [8]	z-score [9]	z-score [10]	z-score [11]	z-score [12]	z-score [13]	composite z-score [14]	z-score [15]	z-score [16]	z-score [17]	z-score [18]	z-score [19]	composite z-score [20]
CCN(CC)c1ccc(N2CC=CC34O[C@@H]5/C=C\CCC(C)OC(=O)C5[C@H]3C(=O)N(CCO)[C@@H]4C2=O)cc1 (stereo not given in full)	0.17	0.879	0.498	-0.379	-0.597	0.178	-0.905 (inactive)	-0.22	1.83	-0.857 (inactive)	-0.68	-0.958 (inactive)	-0.742 (inactive)	0.543 (inactive)	-0.593 (inactive)	-0.481 (inactive)	-0.736 (inactive)	-0.949 (inactive)	-0.833	0.283
CC(C)(C)OC(=O)CC[C@]1(C(=O)O)N=C(c2ccc(OCCCO)cc2)O[C@H]1c1ccccc1CN=[N+]=[N-]	0.61	-0.788	0.682	0.519	0.375	1.43	1.05 (inactive)	-0.697	-0.738	-0.245 (inactive)	0.706	-0.0245 (inactive)	0.444 (inactive)	0.209 (inactive)	-0.788 (inactive)	-0.165 (inactive)	0.184 (inactive)	1.25 (inactive)	0.925	-0.204
CC(C)C(CO)N1C(=O)[C@]2(C)C3C(=O)OCCC/C=C\[C@H]3OC23C=CCN(c2ccc(Cl)cc2)C(=O)[C@@H]13 (stereo not given in full)	-0.0554	-0.199	1.08	0.547	0.163	-0.484	-0.52 (inactive)	-0.634	-0.0291	-0.503 (inactive)	-0.575	0.0095 (inactive)	-0.581 (inactive)	-1.04 (inactive)	-0.36 (inactive)	-0.3 (inactive)	-0.391 (inactive)	-0.261 (inactive)	-0.713	0.117
[N-]=[N+]=Nc1ccccc1[C@H]1OC(c2ccc(OCCCO)cc2)=N[C@@]1(CCS(=O)(=O)c1ccccc1)C(=O)N1CCCCC1	-0.851	1.5	-0.641	-1.56	-2.7	0.43	-0.903 (inactive)	-0.877	-0.801	-1.01 (inactive)	0.186	-0.0728 (inactive)	-1.63 (inactive)	-0.792 (inactive)	0.715 (inactive)	0.836 (inactive)	0.21 (inactive)	-0.714 (inactive)	-1.64	-0.0884
COC(=O)[C@@]1(Cc2ccc(OC)cc2)[C@H]2c3cc(C(=O)N4CCCC4)n(CCc4cc5ccccc5[nH]4)c3C[C@H]2CN1C(=O)c1ccccc1	-0.596	-0.0596	0.471	-0.574	-1.84	0.877	-0.538 (inactive)	-0.922	-1.1	-0.0485 (inactive)	-0.406	1.3 (inactive)	-1.24 (inactive)	0.203 (inactive)	0.756 (inactive)	1.03 (inactive)	0.009 (inactive)	-0.655 (inactive)	-0.818	-0.0685
CCOC(=O)C1=CC[C@@H](c2ccccc2)N(S(=O)(=O)c2ccc(C)cc2)C1	-0.747	-0.384	-0.165	-1.22	-1.62	0.546	-1.07 (inactive)	0.84	-0.977	-0.145 (inactive)	-0.842	1.39 (inactive)	-1.31 (inactive)	0.806 (inactive)	0.465 (inactive)	1.82 (inactive)	-0.866 (inactive)	-0.869 (inactive)	-2.53	0.0975
CCCNC(=O)[C@@]1(c2ccc([N+](=O)[O-])cc2)CC(=O)N(C2CCCCC2)[C@@H]1c1ccc(CO)cc1I	-0.165	-0.599	-0.451	-3.22	-1.01	0.22	-1.13 (inactive)	-0.677	-1.11	0.72 (inactive)	-0.455	0.641 (inactive)	-0.606 (inactive)	0.478 (inactive)	0.429 (inactive)	-0.327 (inactive)	0.549 (inactive)	-0.303 (inactive)	-1.18	0.134
O=C1c2ccccc2[C@@]2(Cc3ccccc3N(C3CC3)C2=O)[C@H](c2ccc(CO)cc2)N1C1CCCCC1	-0.506	-0.621	-0.578	-0.258	-2.4	-0.266	-0.971 (inactive)	0.818	0.144	-0.179 (inactive)	-0.319	0.979 (inactive)	-0.36 (inactive)	-4.68 (inactive)	0.264 (inactive)	1.24 (inactive)	0.609 (inactive)	0.106 (inactive)	-0.546	0.242
CC[C@H]1C2=C3C(CC[C@H]4C(OCc5ccc(F)cc5C(F)(F)F)OC[C@](C)([C@@H]34)N(C(=O)OC(C)(C)C)C2)C2COC(=O)OCC21 (stereo not given in full)	-0.195	-0.412	0.478	-2.9	-4.68	-0.492	-1.41 (inactive)	-0.0899	-1.45	-0.186 (inactive)	-1.12	0.485 (inactive)	-1.46 (inactive)	0.0979 (inactive)	0.551 (inactive)	0.368 (inactive)	-0.678 (inactive)	-0.36 (inactive)	-0.556	0.131
